# PubChem BioAssay
# Several values for one entry are separate records, joined by “and”; a condition that tells them apart may be missing. Equal entries are not always repeated. Activity calls are given as the source filed them. Rule as the data show it, unless noted: active = inhibition above about 80%; inactive = the rest.
# Legend:
# [1] = viability loss with induced miR-34 in A549 – imaging, A549 dox-inducible miR-34, nuclei and caspase counts, primary screen (AID 1347080;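 active = compounds whose cell count with miR-34 switched on is under 0.7 times the count with it off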); conditions: A549 miR-34 inducible, Hoechst nuclei count, 48 h
# [2] = MELAS cybrid and Rieske KO viability enhancers – cell-based, MELAS cybrids, Rieske KO mouse fibroblasts, CellTiter-Glo, primary screen (AID 1508586;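 active = mean z-score across replicates of 1.96 or higher in either the MELAS or the Rieske mutant cell line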;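 also: z relative to plate mean and SD of compound and empty wells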); conditions: low glucose
# [3] = galactose survival enhancers in mitochondrial complex I cybrids – cell-based, galactose medium, ATP luminescence, primary screen (AID 1645843;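 active = z-score of at least 1.8 in each of two replicates, scored against plate mean and spread of sample wells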;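 also: positive z means more ATP and so rescue of galactose-driven cybrid death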); conditions: complex I mutant cybrid cells, 72 h, stronger effect = higher value
# [4] = growth inhibition, single agent or in combination, cell-based, chromothripsis tumors, cisplatin or BGB combos (AID 1671449); conditions: LFS_MB_P medulloblastoma cells;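 also: cells exposed for 96 hours; 0% = vehicle DMSO and 100% = killing by high DMSO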
# [5] = growth inhibition, single agent and combos, cell-based, chromothripsis tumors, cisplatin or BGB combos (AID 1671450); conditions: HDN33 neuroblastoma cells, stronger effect = higher value;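 also: cells exposed to compound for four days; 0% = vehicle DMSO and 100% = cell killing by high DMSO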
# [6] = growth inhibition, single agents and combos, ICB984, cell-based, cisplatin or BGB combos, synergistic combos for chromothripsis tumors (AID 1671451; call rule not given here;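 also: cells exposed for 96 hours before readout; 0% = vehicle DMSO and 100% = killing by high DMSO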); conditions: ICB984 medulloblastoma cells, drug combinations, stronger effect = higher value
# [7] = growth inhibition, single agents and combos, LFS_MB_1R, cell-based, cisplatin or BGB combos, synergistic combos for chromothripsis tumors (AID 1671452); conditions: LFS_MB_1R medulloblastoma cells, stronger effect = higher value;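 also: cells exposed for 96 hours before readout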
# [8] = growth inhibition, single agents and combos, HTB85, cell-based, BGB or cisplatin IC20 combos, synergistic combos for chromothripsis tumors (AID 1671453); conditions: HTB85 osteosarcoma cells, drug combinations, stronger effect = higher value;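 also: cells exposed for 96 hours before readout; 0% = vehicle DMSO and 100% = high DMSO killing control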
# [9] = growth inhibition, single agents and combos, CRL2098, cell-based, BGB or cisplatin IC20 combos, synergistic combos for chromothripsis tumors (AID 1671454); conditions: CRL2098 osteosarcoma cells, drug combinations, stronger effect = higher value;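 also: cells exposed for 96 h before readout; 0% = vehicle DMSO and 100% = killing by high DMSO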
# [10] = growth inhibition, single agents and combos, HD-MB03, cell-based, BGB or cisplatin IC20 combos, synergistic combos for chromothripsis tumors (AID 1671455; in the data active = inhibition above about 83%;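 also: 0% = vehicle DMSO and 100% = high DMSO as cytotoxic control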); conditions: HD-MB03 medulloblastoma cells, stronger effect = higher value
# [11] = growth inhibition, single agents and combos, UWB1.289, cell-based, BGB or cisplatin combos, synergistic combos for chromothripsis tumors (AID 1671456); conditions: UWB1.289 ovarian carcinoma cells, stronger effect = higher value;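 also: cells exposed to compound for four days; 0% = vehicle DMSO and 100% = killing by high DMSO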
# [12] = growth inhibition, single agents and combos, LFS_MB_2R, cell-based, cisplatin combos, synergistic combos for chromothripsis tumors (AID 1671457); conditions: LFS_MB_2R medulloblastoma cells, stronger effect = higher value;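 also: cells exposed to compound for four days before readout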
# [13] = growth inhibition, MDA-MB-436, cell-based, BGB or cisplatin combos, synergistic combos for chromothripsis tumors (AID 1671458; call rule not given here;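 also: cells exposed for 96 hours; 0% = vehicle DMSO and 100% = killing by high DMSO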); conditions: MDA-MB-436 breast carcinoma growth inhibition, drug combinations, stronger effect = higher value
# [14] = UWB1.289_BRCA1 ovarian cancer growth, cell-based, BGB or cisplatin combinations (AID 1671459); conditions: UWB1.289 BRCA1 ovarian carcinoma, drug combinations, stronger effect = higher value
# [15] = drug combination toxicity in non-malignant astrocytes – cell-based, BGB or cisplatin IC20 combos, cytotoxicity control for chromothriptic childhood tumor combination screen (AID 1671460); conditions: Human astrocytes, viability inhibition, drug combinations, at 0.5 µM, stronger effect = higher value;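 also: cells exposed to compounds for 96 hours before viability readout; 0% = vehicle and 100% = killing control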
# [16] = BT084 cell growth, single and combined drugs, ICGC_MB145, cisplatin and BGB IC40 combos (AID 1671461); conditions: BT084 medulloblastoma cells, drug combinations, stronger effect = higher value;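 also: cells exposed to drugs for 96 hours; 0% = vehicle DMSO and 100% = high DMSO full killing control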
# [17] = RCMB18 cell growth, single agent and combined, cisplatin and BGB IC40 combos (AID 1671462); conditions: RCMB18 medulloblastoma cells, stronger effect = higher value;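 also: cells exposed to compound for four days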
# [18] = CRL1545 cell growth, single agent and combined, cisplatin and BGB IC20 combos (AID 1671464); conditions: CRL1545 osteosarcoma cells, stronger effect = higher value;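 also: cells exposed to compound for 96 hours before readout; 0% = vehicle DMSO and 100% = high DMSO killing control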
# [19] = measured here: combination with BGB IC40, at 0.05 µM
# [20] = measured here: with BGB IC20 combination, at 0.5 µM
# [21] = measured here: with cisplatin IC20 combination, at 0.5 µM
# [22] = measured here: combination with cisplatin, at 0.5 µM
# [23] = measured here: combination with cisplatin, at 5 µM
smiles,measurement,setting,value
Nc1nc(Cl)nc2c1ncn2C1CC(O)C(CO)O1 (stereo not given),fold change,"[1]; stronger effect = lower value, cell number ratio, induced over uninduced",0.657 (active) and 0.485 (active)
same,fold change,[1]; measured here: relative caspase fold change +Dox/-Dox,3.27 and 5.56
same,cell count,"[1]; measured here: total cells with miR-34 induction, stronger effect = lower value",1440 and 1620
same,cell count,[1]; measured here: total cells without miR-34 induction,2200 and 3330
same,z-score,"[2]; MELAS cybrid survival, CellTiter-Glo 48 h, stronger effect = higher value",0.255 (inactive)
same,z-score,"[2]; Rieske KO mouse fibroblast survival, CellTiter-Glo 72 h",0.0981
same,z-score,[3],-1.71 (inactive)
same,inhibition,"[4]; at 0.5 µM, stronger effect = higher value",-16% (inactive) and 3.33% (inactive)
same,inhibition,"[4]; measured here: combination with BGB IC20, at 0.005 µM",-14.4% and 7.64%
same,inhibition,"[4]; measured here: combination with BGB IC40, at 0.005 µM",-28.7% and 21.8%
same,inhibition,[4]; [19],-54.9% and 15%
same,inhibition,"[4]; measured here: combination with cisplatin, at 0.5 µM, stronger effect = higher value",-23.7% and 50.7%
same,inhibition,"[4]; measured here: combination with cisplatin, at 5 µM, stronger effect = higher value",76.7% and 86.2%
same,inhibition,"[5]; BGB combo, at 5 µM",83.3% and 87.6%
same,inhibition,[5]; at 0.5 µM,6.11% (inactive) and 14.7% (inactive)
same,inhibition,"[5]; cisplatin combo, at 5 µM",79% and 81.5%
same,inhibition,[5]; [20],10.3% and 9.34%
same,inhibition,[5]; [21],-1.24% and 16.1%
same,inhibition,"[5]; single agent, at 5 µM",84.5% and 87.2%
same,inhibition,"[6]; BGB IC20 combo, at 0.005 µM",-1.92% and -30.4%
same,inhibition,"[6]; BGB IC40 combo, at 0.005 µM",-14.5% and -25.7%
same,inhibition,"[6]; BGB IC40 combo, at 0.05 µM",-14.6% and -11.7%
same,inhibition,[6]; at 0.5 µM,-34.2% (inactive) and -10.6% (inactive)
same,inhibition,"[6]; cisplatin combo, at 0.05 µM",-18.7% and -11.7%
same,inhibition,"[6]; cisplatin combo, at 0.5 µM",-35.7% and -23.4%
same,inhibition,"[6]; cisplatin combo, at 5 µM",-35.2% and -39.5%
same,inhibition,"[6]; measured here: 5 uM single agent, at 5 µM",-14.9% and -11.7%
same,inhibition,[7]; at 0.5 µM,-20.9% (inactive) and -13% (inactive)
same,inhibition,[7]; [19],-46.2% and -32.5%
same,inhibition,[7]; [22],26.2% and 30.5%
same,inhibition,[7]; [23],52% and 76.7%
same,inhibition,[8]; at 0.5 µM,22.5% (inactive) and 18.5% (inactive)
same,inhibition,"[8]; measured here: with BGB IC20, at 0.5 µM",21.3% and 13.2%
same,inhibition,"[8]; measured here: with BGB IC20, at 5 µM",92.2% and 94.6%
same,inhibition,"[8]; measured here: with cisplatin IC20, at 0.5 µM",10.1% and 11.2%
same,inhibition,"[8]; measured here: with cisplatin IC20, at 5 µM",90.5% and 90%
same,inhibition,"[8]; single agent, at 5 µM",94.7% and 91.5%
same,inhibition,[9]; at 0.5 µM,-92.1% (inactive) and -37.1% (inactive)
same,inhibition,"[9]; measured here: combination with BGB at IC20, at 0.5 µM",-60.9% and -36.5%
same,inhibition,"[9]; measured here: combination with cisplatin at IC20, at 0.5 µM",-146% and -71.4%
same,inhibition,[10]; at 0.5 µM,93.4% (active) and 93.2% (active)
same,inhibition,"[10]; measured here: combo with BGB at IC20, at 0.5 µM",87.7% and 88.9%
same,inhibition,"[10]; measured here: combo with cisplatin at IC20, at 0.5 µM",96.3% and 94.8%
same,inhibition,[11]; at 0.5 µM,12.5% (inactive) and 14.8% (inactive)
same,inhibition,"[11]; measured here: inhibition with BGB combination, at 0.05 µM",-7.25% and -6.1%
same,inhibition,"[11]; measured here: inhibition with cisplatin combination, at 0.05 µM",-13.8% and -6.66%
same,inhibition,[12]; at 0.5 µM,-3.57% (inactive) and 10.2% (inactive)
same,inhibition,[12]; [22],24.5% and 43.1%
same,inhibition,[12]; [23],61.9% and 69.5%
same,inhibition,[13]; at 0.5 µM,3.02% (inactive) and 2.95% (inactive)
same,inhibition,"[13]; measured here: BGB combination, at 0.5 µM",-5.54% and -2.62%
same,inhibition,"[13]; measured here: BGB combination, at 5 µM",46.1% and 53.6%
same,inhibition,"[13]; measured here: cisplatin combination, at 0.5 µM",-4.37% and -12.8%
same,inhibition,"[13]; measured here: cisplatin combination, at 5 µM",61.1% and 70%
same,inhibition,"[14]; BGB combination, concentration series, at 5 µM",43.2% and 57.7%
same,inhibition,[14]; at 0.5 µM,20.9% (inactive) and 19.3% (inactive)
same,inhibition,"[14]; cisplatin combination, concentration series, at 5 µM",48.4% and 63.7%
same,inhibition,[15],58.1% (inactive) and 38.4% (inactive)
same,inhibition,[15]; measured here: combo with BGB IC20,62.6% and 39.2%
same,inhibition,[15]; measured here: combo with cisplatin IC20,42.6% and 31.2%
same,inhibition,[16]; at 0.5 µM,-0.858% (inactive) and 10.4% (inactive)
same,inhibition,"[16]; cisplatin combination, at 0.5 µM",37.2% and 42%
same,inhibition,"[16]; cisplatin combination, at 5 µM",65.8% and 54%
same,inhibition,"[16]; measured here: BGB IC40 combination 0.05 uM, at 0.05 µM",-30.7% and 12.8%
same,inhibition,"[16]; single agent, at 5 µM",1.68% and 7.77%
same,inhibition,[17]; at 0.5 µM,19.1% (inactive) and 26.3% (inactive)
same,inhibition,"[17]; cisplatin combo, at 5 µM",83.6% and 81.2%
same,inhibition,"[17]; measured here: BGB IC40 combination, at 0.05 µM",-5.46% and 2.56%
same,inhibition,[17]; [22],70.6% and 65.1%
same,inhibition,"[17]; single agent, at 5 µM",27.8% and 40.5%
same,inhibition,[18]; at 0.5 µM,-27.8% (inactive) and -35.8% (inactive)
same,inhibition,[18]; [20],-14.9% and -11.9%
same,inhibition,[18]; [21],-36.5% and -47.7%
same,inhibition,"[18]; single agent, at 0.05 µM",-95.3% and 17.3%
same,inhibition,"[18]; single agent, at 5 µM",75.8% and 80.1%
